In the library only some 11% were active in any assay of this set; here they are far more common.
NIH3T3 tox – Cytotoxic Profiling in NIH 3T3 Cell Line of Diverse Libraries Using Quantitative High-Throughput Screening. 4.3% of 94,000 active. AID 1345082, 2018. Potency, µM (top dose mostly 96.7 µM), for the others: at the top dose activity change, negative = cytotoxicity, most hits filed as inhibitors. NIH 3T3 viability, CellTiter-Glo ATP luminescence, 48-72 h; further: nearly all actives have a fitted effect of over 55% in size
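Luminescent ATP readout (CellTiter-Glo, 10 min RT) after 48 or 72 hr compound exposure of NIH 3T3 cells seeded at 400 cells/well in 1536-well format; quantitative HTS.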
FLuc inh – Firefly luciferase inhibition profiling of diverse chemical library using quantitative high-throughput screening | Luciferin 4-monooxygenase (Photinus pyralis), P08659 | purified P. pyralis luciferase, luminescence, biochemical | Potency, µM (top dose mostly 115 µM), usual class: inhibitors | 2.5% of 76,000 active; further: nearly all actives have a fitted effect of over 65% in size
Target sequence (P08659 whole entry, looked up): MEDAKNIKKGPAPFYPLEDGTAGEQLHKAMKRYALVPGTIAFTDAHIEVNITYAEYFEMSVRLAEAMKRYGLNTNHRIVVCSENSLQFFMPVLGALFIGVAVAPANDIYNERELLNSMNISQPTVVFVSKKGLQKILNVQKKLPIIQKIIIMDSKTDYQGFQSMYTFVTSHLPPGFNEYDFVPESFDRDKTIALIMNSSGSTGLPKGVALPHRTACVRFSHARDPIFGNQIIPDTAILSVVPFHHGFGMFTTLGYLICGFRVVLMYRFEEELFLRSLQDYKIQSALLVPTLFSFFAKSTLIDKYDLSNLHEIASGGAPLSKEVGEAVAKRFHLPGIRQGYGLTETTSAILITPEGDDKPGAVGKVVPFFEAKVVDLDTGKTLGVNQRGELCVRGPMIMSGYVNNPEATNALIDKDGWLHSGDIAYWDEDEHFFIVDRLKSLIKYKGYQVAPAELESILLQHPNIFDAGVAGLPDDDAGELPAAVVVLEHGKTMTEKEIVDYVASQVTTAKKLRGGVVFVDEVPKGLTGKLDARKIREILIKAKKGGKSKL
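Cell-free enzyme assay, 10nM P. pyralis luciferase, luciferin and ATP each at 10uM. Inhibition profiled over a 6-point titration, read as luminescence.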
hNpr1 antagonist – Natriuretic polypeptide receptor (hNpr1) antagonism - Primary qHTS | 1.6% of 76,000 active | Atrial natriuretic peptide receptor 1 (Homo sapiens), P16066 | HEK293 hNpr1 GloSensor cGMP, ANP-stimulated luminescence | Potency, µM (top dose mostly 46.3 µM), without a hit: at the highest dose activity change, negative = inhibition, most hits filed as inhibitors | AID 1347048, 2019; calls by dose curve; further: nearly all actives have a fitted effect of over 60% in size
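Compound pre-incubated 30 min at room temperature on GloSensor-loaded HEK293 cells stably carrying hNpr1 and the pGS-40F cGMP biosensor. Stimulation uses hNppA at 0.1 nM final; luminescence is taken at baseline and 20 min post-agonist.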
HEK cytotox – Cytotoxic Profiling in HEK 293 Cell Line of Diverse Libraries Using Quantitative High-Throughput Screening. HEK 293 viability, ATP luminescence (CellTiter-Glo), 48-72 h. 6.6% of 94,000 active. Potency, µM (doses to about 115 µM), without a hit: at the highest dose activity change, negative = cytotoxicity, hits mostly inhibitors; further: nearly all actives have a fitted effect of over 60% in size
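Pintool-delivered compounds were incubated with HEK 293 cells (250 cells/well) at 37 degree Celsius for 48 or 72 hr. ATP-dependent luminescence (CellTiter-Glo) then reported remaining viable cells.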
Active calls of the source: *; i = inactive; ? = inconclusive; · = not tested or not shown; ! = not confirmed by another sample; [ ] = remark or other dose. Unless noted, the call rests on the fitted dose curve; in most records, active means well fitted curve in the direction sought with a large enough effect; inconclusive means small, poorly fitted or top-dose-only effect, or another doubt; inactive means no such curve, though single readings can be large; an effect the other way counts as inactive or inconclusive. On the % scale 0 is the no-effect control and ±100 the full control effect; potency means the concentration at half of the fitted maximal effect.

SMILES | NIH3T3 tox | FLuc inh | hNpr1 antagonist | HEK cytotox
O=C(NCc1ccccn1)c1nc2sccn2c1-c1ccc(C(F)(F)F)cc1 | -97.8% | · | · | ?
CCN1C(=O)C2(CCN(S(=O)(=O)c3ccc(Cl)cc3C)CC2)c2ccccc21 | ? | i | -18.6% | 10µM*
O=C(NC1CCCC1)N1CCC(C(=O)N2CCCC(c3nc4ccncc4[nH]3)C2)CC1 (stereo not given) | -16.4% | · | · | ?
CCN(CC)CCNC(=O)c1ccc2c(c1)n(Cc1cccc(F)c1)c(=O)c1ccnn12 | 31.6µM* | i | 0.3% | 31.6µM*
O=C(NCc1nnc2n1CCC2)c1ccc2nc(-c3ccc(F)cc3)cn2c1 | 3.3% | ? | -1.1% | i
O=C(NC1CCOCC1)c1cc(-c2ccccc2F)cc2c1OCCN2Cc1cccnc1 | -26.1% | i | 2.0% | ?
CC(C)c1cccc(NC(=O)Cn2cccc2-c2nc(-c3ccc4c(c3)OCO4)no2)c1 | 28.2µM* | i | -3.4% | ?
O=C(c1ccc(C(F)(F)F)cc1)N1CCc2nc(-c3ccc(Cl)cc3)nc(-c3ccccc3)c2C1 | -17.8% | i | 7.2% | 20µM*
O=C(c1ccc(C(F)(F)F)cc1)N1CCN(c2ccc3nnc(-c4ccccc4)n3n2)CC1 | -15.7% | · | · | -9.8%
COc1ccc2c(c1)nc1n2[C@@H](CNCc2ccc3c(c2)OCO3)COC1 | ? | i | ? | 56.2µM*
COc1ccccc1Nc1ccnc(N2CCN(C(=O)NC3CCCC3)CC2)n1 | 31.6µM* | · | · | 44.7µM*
c1ccc(-c2nc3c(c(NCC4OCCc5ccccc54)n2)CCNC3)nc1 (stereo not given) | 39.8µM* | ? | -3.3% | ?
Cc1noc2c(N3CCN(Cc4ccccc4)CC3)cc(-c3ccsc3)nc12 | ? | i | -26.6%[70.6 µM] | 56.2µM*
COc1ccccc1Nc1ccnc(N2CCC(C(=O)N3CCOCC3)CC2)n1 | ? | · | · | 2.1%
COc1ccccc1-c1cccc(CN2CCC(NC(=O)N(C)C)CC2)c1 | ? | · | · | 79.4µM*
O=C1NCc2ccccc2CC12CCN(Cc1cccc(F)c1)C2 (stereo not given) | -5.7% | · | · | ?
O=C(C1CCCN(C(=O)C2CC2)C1)N1CCC(N2CCOC2=O)CC1 (stereo not given) | -21.3%[138 µM] | · | · | -20.7%[172 µM]
COc1cccc(-c2cc3c(=O)n(CCNC(=O)c4ccccc4F)ccn3n2)c1 | -28.2% | ? | -7.9% | ?
CC(C)C[C@@H]1N[C@H](C(=O)NC2CCC2)Cc2cn(CC3CC3)c3cccc1c23 | ? | i | 3.4%[70.6 µM] | 56.2µM*
O=C(Nc1ccc(Cl)cc1)NC1CCN(c2nccc(Nc3ccccc3F)n2)CC1 | 39.8µM* | · | · | 35.5µM*
COc1ccc(-c2cn3c(n2)N(C(=O)Cc2cccs2)CCC3)cc1 | ? | i | -1.9% | ?
COc1ccc(-c2ccc3c(c2)C(=O)N2CC[C@H](NC(=O)CSC)[C@H]2C(=O)N3)c(OC)c1 | ? | ? | -0.8% | -28.3%
O=C(NC1CCN(c2cc(-c3ccc(Cl)cc3)[nH]n2)CC1)c1ccc2[nH]ccc2c1 | 35.5µM* | i | -22.3% | 39.8µM*
O=C(CN1C(=O)NC2(CCCCC2)C1=O)Nc1ccc(C(F)(F)F)cc1 | ? | i | -0.2% | 28.2µM*
COc1ccccc1-n1c(=O)c(C(=O)N2CCN(C(C)=O)CC2)nc2cccnc21 | -5.4% | · | · | i
SMILES | NIH3T3 tox | FLuc inh | hNpr1 antagonist | HEK cytotox
COc1ccccc1Nc1ncc2c(n1)CN([S+](=O)([O-])c1ccccc1)CCN2 | ? | i | -11.2%[70.6 µM] | 100µM*
COc1ccc(CN(C(=O)c2ccco2)c2ccc(CC(=O)NCc3ccccc3)cc2)cc1 | 35.5µM* | i | -16.6% | ?
O=C(CCC1CCN(C(=O)c2ccccn2)CC1)N1CCC(Cc2ccccc2)CC1 | -37.2% | i | -16.8% | ?
COc1ccc(S(=O)(=O)N2CCc3c(C(=O)NCc4ccccn4)cccc32)cc1 | ? | i | ? | 35.5µM*
COc1ccc(NC(=O)C(C)(C)Oc2nn(CC3CC3)c3ccc(CN4CCCC4)cc23)cc1 | ? | i | -1.8% | ?
O=C(NC1CCCC1)C1c2ccccc2C(=O)N(C2CCCC2)C12CCCCC2 (stereo not given) | -5.9% | i | 5.5% | -10.3%
CN(C)C1(CC2CC2)CCN(Cc2cccc(F)c2)CC1 | -29.2% | · | · | -4.3%
O=C(NC1CC1)c1cc(-c2cccc(C(F)(F)F)c2)c2cccn2n1 | ? | · | · | 35.5µM*
Cc1ccc(Nc2ccnc(N3CCC(NC(=O)c4ccc(F)cc4)CC3)n2)cc1 | 35.5µM* | · | · | ?
COc1ccc(NC(=O)N[C@@H]2C=C[C@@H](c3c(C)nn(CCC#N)c3C)C2)cc1 | ? | i | -12.6%[70.6 µM] | ?
CC(C)C[C@@H]1N[C@H](C(=O)NC2CCCC2)Cc2cn(CC3CC3)c3cccc1c23 | 35.5µM* | i | 3.9%[70.6 µM] | 44.7µM*
O=C(O)c1cc2c(s1)CCN(C(=O)c1ccc(F)cc1)C2 | -9.1% | i | 0.9% | -2.4%
Cn1ncc2c(C(=O)NCCc3ccccc3F)cc(-c3ccc(F)cc3)nc21 | ? | · | · | 31.6µM*
CCN1c2cc(C(=O)Nc3ccc(Br)cc3)ccc2C(=O)N2CCCC21 (stereo not given) | i | i | -2.2% | 39.8%
O=C([C@H]1CCCN1C(=O)c1ccccc1)N1CCC(N2CCOC2=O)CC1 | 3.4% | · | · | i
CC(=O)NC[C@@H]1C=C(C)[C@H](Cc2nc3ccc(C)cc3[nH]2)C[C@H]1C(C)C | 70.8µM* | i | ? | ?
COc1ccccc1Nc1ccnc(N2CCC(NC(=O)C3CCCC3)CC2)n1 | ? | · | · | -26.9%
CCN1CCN(C(=O)c2cc(-c3cccc(C(F)(F)F)c3)nc3c2cnn3C)CC1 | 31.6µM* | · | · | ?
COc1ccc(C(=O)N2CCC(Cc3nc(-c4ccncc4)n[nH]3)CC2)cc1 | ? | · | · | -6.4%
O=C1Nc2ccc(-c3ccc(Cl)cc3)cc2C(=O)N2CCN(C(=O)C3CCCCC3)C[C@H]12 | ? | i | -20.7% | 39.8µM*
Fc1ccc(-c2nnc3ccc(N4CCN(c5ccccn5)CC4)nn23)nc1 | ? | i | -1.8%[70.6 µM] | -6.3%[172 µM]
CC(O)CNc1ccc(-c2nc(CCCc3ccccc3)no2)cn1 (stereo not given) | ? | 44.7µM* | 1.0% | ?
CN(Cc1cc(C[C@H]2CNCC[C@H]2CC(=O)N2CCN(c3ccccc3)CC2)no1)c1ccccc1 | 20µM* | i | -17.4% | ?
COc1ccc(-c2nc(C(C)C)nc3c2CCN(C(=O)c2cccc(Cl)c2)CC3)cc1 | 44.7µM* | i | -19.6% | ?
COc1ccc(Nc2ccnc(N3CCN(C(=O)Cc4cccc(Cl)c4)CC3)n2)cc1 | 28.2µM* | · | · | ?
CCOc1ccccc1NC(=O)C1c2ccccc2C(=O)N(CCOC)C12CCCCC2 (stereo not given) | ? | i | ? | -37.0%
